NALP3 yeast inh = blocks the NALP3 inflammasome reconstituted in yeast | Yeast reconstituted NLRP3/ASC/caspase-1, beta-gal luminescence, 24 h | inhibition, % at 10 µM | 0.39% of 330,000 active | AID 2825;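 active = inhibition of 50% or more; inactive = inhibition below 50%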;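 also: plate controls were induced DMSO wells for no effect and uninduced yeast grown without galactose for full effect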
ZTA counter = blocks Epstein-Barr virus ZTA, an EBNA-1 counter-screen; 0.15% of 320,000 active; inhibition, % at 11 µM; ZTA-DNA binding, fluorescence polarization; P03206; in the data active = inhibition above about 33%
Target sequence (P03206 whole entry, looked up): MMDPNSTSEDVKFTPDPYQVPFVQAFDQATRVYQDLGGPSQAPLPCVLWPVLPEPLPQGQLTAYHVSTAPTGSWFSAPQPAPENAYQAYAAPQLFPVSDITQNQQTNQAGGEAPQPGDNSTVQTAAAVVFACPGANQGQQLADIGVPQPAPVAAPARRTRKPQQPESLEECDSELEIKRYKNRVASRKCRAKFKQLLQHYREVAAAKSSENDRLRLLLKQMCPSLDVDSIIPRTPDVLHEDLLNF
dFosB activator = activators of mouse delta FosB homodimer; activation, % at 25 µM; P13346; AID 493131; 0.99% of 340,000 active; purified delta FosB, TAMRA-CDK5 oligo fluorescence polarization; percent of positive-control signal above neutral wells;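 active = mean activation above about 17%, with every replicate also reaching it, limit read from the data, passing the limit was not always enough; inconclusive = only one of the two conditions met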
Target sequence (P13346 whole entry, looked up): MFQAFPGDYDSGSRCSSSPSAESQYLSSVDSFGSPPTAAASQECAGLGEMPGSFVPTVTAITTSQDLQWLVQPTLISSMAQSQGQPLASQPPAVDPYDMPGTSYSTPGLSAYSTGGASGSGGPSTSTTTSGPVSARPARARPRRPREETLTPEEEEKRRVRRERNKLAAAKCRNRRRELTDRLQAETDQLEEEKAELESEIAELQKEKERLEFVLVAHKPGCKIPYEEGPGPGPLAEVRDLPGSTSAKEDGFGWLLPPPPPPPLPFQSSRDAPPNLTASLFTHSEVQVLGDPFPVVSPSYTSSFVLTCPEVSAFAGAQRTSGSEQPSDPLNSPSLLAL
PolyA inh = yeast polyadenylation inhibition. S. cerevisiae SKY197-pL101 polyadenylation reporter, beta-gal luminescence; efflux-impaired pdr1/pdr3 knockout yeast; score 100 = 6 SD above DMSO. activity score, % at 12 µM. 0.02% of 300,000 active. AID 1875;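 active = lowest replicate activity score at least 50, where 100 means six control SD above control mean; inconclusive = lowest score under 50 but half or more replicates reach 50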;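 also: yeast exposed to compound for 9 h at 30 °C; higher score means more reporter readthrough which indicates perturbed polyadenylation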
NALP1 inh = blocks the NALP1 inflammasome reconstituted in yeast; S. cerevisiae NALP1/ASC/caspase-1 growth, X-gal OD620, 72 h; inhibition, % at 10 µM; 0.61% of 280,000 active; AID 2071; in the data active = inhibition mostly above about 24%, no sharp cut-off; inactive = mostly below about 32%
EBNA-1 inhibitor = blocks EBNA-1 binding to DNA. EBNA-1 DNA binding, fluorescence polarization. inhibition, % at 14.8 µM. 0.34% of 300,000 active. AID 1950; in the data active = inhibition above about 28%
NALP3 yeast conf = NALP3 inhibition confirmation in yeast; shares compounds with NALP3 yeast inh; yeast expressing human NALP3, luminescence; inhibition, % at 10 µM; 81% of 1,300 active; in the data active = inhibition above about 48%
Casp1-ASC yeast = caspase-1-ASC yeast counter-screen hit | 66% of 1,000 active | shares compounds with NALP3 yeast inh | inhibition, % at 10 µM | AID 488784 | yeast expressing Caspase-1-ASC, luminescence counter screen
NALP3 yeast rt = confirmation retest of NALP3 inhibitors in yeast | shares compounds with NALP3 yeast inh | yeast expressing human NALP3, luminescence read-out | inhibition, % at 10 µM | 53% of 1,000 active
Starred values were filed as active, the others as inactive; ? = inconclusive; . = no result shown; ! = not active in a repeat. An excerpt weighted towards active compounds, which were near 2.2% of everything screened. Rule as the data show it, unless noted: active = inhibition above about 50%; inactive = the rest.

SMILES | NALP3 yeast inh | ZTA counter | dFosB activator | PolyA inh | NALP1 inh | EBNA-1 inhibitor | NALP3 yeast conf | Casp1-ASC yeast | NALP3 yeast rt
O=C(Nc1cc2ccccc2oc1=O)c1ccccc1 | 60.0* | 6.8 | -4.6 | -14.2 | 11.3 | 6.4 | 72.5* | 51.2* | 52.8*
CCN(CC)CCCN(C(=O)c1ccco1)c1nc(-c2ccc(C)cc2)cs1 | 15.0 | 14.9 | 1.4 | -2.9 | 16.0 | -7.8 | . | . | .
CCc1ccccc1NC(=O)c1cnn(-c2ccccc2)c1C | 51.6* | 14.5 | 1.7 | -11.2 | 22.1 | 4.8 | 73.5* | 60.8* | 55.6*
COc1ccc(N2C(=O)c3ccc(C(=O)Nc4ccc(NC(C)=O)cc4)cc3C2=O)cc1 | 15.2 | 6.3 | -1.5 | -4.7 | 31.6 | 14.9 | . | . | .
Cc1c(C(=O)N(C)Cc2nc3ccccc3c(=O)[nH]2)oc2ccccc12 | 17.3 | . | 0.6 | . | . | . | . | . | .
CC(=O)Oc1c(I)cc(I)cc1C(=O)Nc1ccc(Cl)cc1 | 59.8* | 1.8 | -3.6 | -22.9 | 3.1 | 5.6 | 77.0* | 46.8 | 57.6*
Cc1ccc(C)c(NC(=O)C[n+]2ccccc2)c1 | 16.2 | 6.4 | 0.6 | -3.3 | 15.7 | 2.1 | . | . | .
O=C(CCS(=O)(=O)c1ccccc1)NNC(=O)CSc1ccccc1F | 13.4 | . | -8.1 | . | . | . | . | . | .
Cc1ccc(-c2csc(NC(=O)c3ccccc3F)c2C(=O)O)cc1 | 71.4* | 6.8 | -4.0 | 16.5 | 3.6 | -25.3 | 85.8* | 76.5* | 63.5*
CCCCNC(=O)NS(=O)(=O)c1ccc(NC(=O)CCC(=O)c2cccs2)cc1 | 6.9 | 4.4 | -8.3 | 4.3 | 23.5 | -4.5 | . | . | .
COc1ccc(-n2nnnc2S(=O)(=O)CC(=O)N2CCCCC2)cc1 | 56.8* | 3.1 | -1.0 | . | -3.7 | 1.6 | 62.2* | 62.6* | 38.5
O=C(Nc1scc(-c2ccc(Br)cc2)c1C(=O)O)c1ccccc1F | 82.2* | 7.6 | -8.3 | 18.1 | . | 8.9 | 90.9* | . | .
COc1ccc2cc(-c3ccccc3)c(=O)oc2c1 | 63.4* | -6.9 | -13.2 | -40.1 | 25.5 | -11.7 | 75.0* | 67.8* | 63.4*
Cc1ccc(S(=O)(=O)N(C)C)cc1NC(=O)COC(=O)c1ccc2c(=O)n3c(nc2c1)CCC3 | 17.7 | 9.1 | 14.5 | 19.9 | . | 11.2 | . | . | .
COc1cccc2cc(-c3nc4ccccc4[nH]3)c(=O)oc12 | 57.0* | 19.9 | 3.4 | -23.9 | 11.0 | 5.3 | 53.9* | 28.8 | 25.6
Cc1ccc(C(=O)NCc2ccco2)c(C)c1 | 18.6 | . | -2.9 | -6.0 | 0.0 | . | . | . | .
CCn1c(=S)sc2c(=O)n(CC(=O)Nc3ccc(Cl)cc3)c(C)nc21 | 14.4 | 2.7 | ? | 0.6 | 7.9 | -5.2 | . | . | .
O=C(CSc1nc2ccccc2[nH]1)NCc1ccc2c(c1)OCO2 | 7.8 | 0.8 | -1.3 | -5.0 | 28.5 | 8.1 | . | . | .
Cc1c(C=O)c2ccccn2c1C(=O)c1ccccc1 | 55.8* | 8.2 | -10.0 | -25.2 | 18.6 | -0.2 | 58.6* | 54.9* | 41.5
Cc1ccc2c(c1)C(=O)N1[C@H]3c4ccccc4OC[C@@H]3[C@H](c3ccccc3)[C@]1(C)C(=O)N2 | 70.1* | . | -1.5 | . | . | . | 83.1* | 84.2* | 72.7*
Nc1nc(N)c(Br)c(Nc2ccc(Cl)c(Cl)c2)n1 | . | . | 0.0 | . | . | . | . | . | .
Cc1nc2ccccc2c(N)c1C(=O)/C=C/c1ccccc1 | 74.7* | -9.7 | -1.4 | 8.3 | 18.4 | 1.2 | 74.2* | 55.9* | 37.8
NC(=O)c1ncn([C@@H]2O[C@H](CNCc3cccc(OC4CCCC4)c3)[C@@H](O)[C@H]2O)n1 | . | . | -4.2 | . | . | . | . | . | .
Cn1nnc(NC(=S)NC(=O)c2cccc3c(Cl)cccc23)n1 | 54.1* | -8.2 | -6.0 | -20.6 | -6.6 | -5.2 | 64.4* | 74.2* | 46.4
CN(C)c1ccc(N=Nc2cccc(F)c2)cc1 | 51.8* | -16.7 | -1.3 | -19.7 | 10.7 | -14.7 | 43.4 | 51.0* | 39.0
SMILES | NALP3 yeast inh | ZTA counter | dFosB activator | PolyA inh | NALP1 inh | EBNA-1 inhibitor | NALP3 yeast conf | Casp1-ASC yeast | NALP3 yeast rt
C=C1C(=O)C23CCC4C(C)(C(=O)OC)CCCC4(C)C2CCC1(O)C3 (configuration not stated) | . | . | 0.4 | . | . | . | . | . | .
COc1cc(OC)cc(-c2nc3ccccc3c(=O)n2OC(=O)c2ccc(Br)cc2)c1 | 17.9 | 11.1 | 2.1 | 10.9 | 19.1 | 4.5 | . | . | .
COc1ccc(NCC(=O)NN=C2CCS(=O)(=O)c3ccc(F)cc32)cc1 | 10.5 | . | . | . | . | . | . | . | .
N#Cc1ccc(N[C@@H]2CCN3C(=O)c4ccccc4[C@@H]3C[C@H]2O)cc1 | . | . | -12.9 | . | . | . | . | . | .
Brc1ccc(-n2cnc(-c3ccccc3)c2)cc1 | 51.7* | -2.5 | 2.4 | -8.3 | 7.2 | 1.4 | 77.3* | 35.8 | 51.2*
Cc1[nH]c2ccccc2c1C(=O)/C=C/c1ccccc1 | 63.3* | -7.3 | -2.9 | -7.2 | -2.8 | -13.9 | 52.4* | 79.8* | 75.0*
CCN1C(=O)/C(=C/C=C2/SCCN2C)SC1=S | 50.0 | 7.0 | -12.4 | -21.7 | 4.5 | 12.0 | 32.9 | . | .
N#Cc1nc(COc2ccc(F)cc2)oc1N1CCCC1 | 68.4* | -2.2 | -4.4 | -8.1 | 17.0 | 1.9 | 40.4 | 65.2* | 54.1*
O=C(N/N=C/c1ccsc1)c1cc2ccccc2o1 | 72.2* | 5.2 | -6.5 | ? | 8.6 | 10.3 | 86.8* | 70.8* | 75.0*
CC(C)=CCc1c(O)cc2oc3c(CC=C(C)C)c(O)c(O)c(CC=C(C)C)c3c(=O)c2c1O | 55.7* | -14.2 | -7.6 | -10.4 | -6.9 | -3.6 | 73.7* | 51.0* | 46.8
O=S(=O)(c1cnc(Cl)c(Br)c1)N1CCCCCC1 | 52.8* | -11.2 | -4.7 | 7.1 | 28.5 | -5.8 | 55.4* | 35.2 | 24.9
C/C(=N/Nc1ncc(Br)cn1)c1ccc(Br)cc1 | 54.8* | -5.9 | -1.9 | -27.2 | 13.6 | -13.6 | 70.3* | 60.8* | 51.8*
COc1ccc(OC)c(NC(=O)COC(=O)c2ccc(OC)c(S(=O)(=O)N3CCOCC3)c2)c1 | 14.3 | 5.0 | -1.5 | . | . | . | . | . | .
O=C(NC1CCCCC1)c1noc2c1CCCCC2 | 50.8* | -12.2 | -2.3 | 9.2 | 51.6 | -2.4 | 67.0* | 54.4* | 49.5
NC(=S)N/N=C/c1coc2c(ccc3ccccc32)c1=O | . | 1.3 | -12.3 | -15.9 | 49.1 | 4.0 | . | . | .
CCN(CC)C(=S)SCC(=O)c1ccc(Br)cc1 | 55.2* | -17.2 | -8.2 | -43.4 | 29.0 | 0.6 | 63.6* | . | .
O=C(Nc1cccc(Br)c1)c1cc2ccccc2o1 | 64.0* | 5.1 | -21.6 | -5.4 | 7.7 | -2.0 | 62.3* | 47.9 | 60.0*
